# Source: PubChem BioAssay
# Active and inactive are the calls of the source.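 The calls were made as follows, unless noted: active = normalized viability below 100% at a tested concentration; inactive = the rest.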 Where a SMILES comes first, the peptide text is derived from it. The star is where a group is joined. Cbz = O=C(OCc1ccccc1)*; CH2F = FC*
# Key:
# [1] = hESC survival regulators, cell-based (AID 493140; call rule not given here;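 also: cells exposed to compounds for four days before counting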); details: human embryonic stem cell survival screen; stronger effect = higher value
# [2] = sensitizers of A549 cells to miR-34 induction, primary screen, imaging, A549 dox-inducible miR-34, nuclei and caspase counts (AID 1347080;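 active = compounds whose cell count with miR-34 switched on is under 0.7 times the count with it off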); details: A549 miR-34 inducible, Hoechst nuclei count, 48 h
# [3] = inhibitors of Cryptococcus chitosan production, flow cytometry, Cibacron Brilliant Red staining (AID 1347148; call rule not given here;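 also: compound exposure lasted three days at 37 degrees C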); details: Cryptococcus neoformans chitosan, stronger effect = lower value; at 10 µM unless noted
# [4] = circadian clock period modulators, cell-based, LOPAC library, luminescence reporter (AID 2774; call rule not given here;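 also: values are relative to mean of DMSO wells on each plate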); details: circadian reporter cells, at 7 µM, actives lie on both sides
# [5] = tested on: Hepatitis C virus NS3 helicase; assay: HCV NS3 helicase inhibitors, primary screen, biochemical, fluorescence polarization, LOPAC1280 library (AID 687035; in the data active = inhibition above about 37%); details: Purified HCV NS3 helicase, Cy5-dT15 ssDNA binding fluorescence polarization; stronger effect = higher value; concentration not given here
# [6] = Cy5 fluorescence quenching or enhancement artefacts, artefact control for HCV NS3 helicase inhibitor project, biochemical, LOPAC1280 (AID 687037; call rule not given here); details: Cy5-DNA-NS3h complex fluorescence interference counterscreen
# [7] = phospholipid biosynthesis inhibitors in animal cells, primary screen, cell-based, LOPAC library, screen 4 (AID 1347384; call rule not given here); details: phospholipid biosynthesis inhibition screen, at 10 µM
# [8] = viability rescue of complex I mutant cybrids, primary screen, cell-based, galactose medium, ATP luminescence (AID 1645843;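 active = z-score of at least 1.8 in each of two replicates, scored against plate mean and spread of sample wells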;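 also: positive z means more ATP and so rescue of galactose-driven cybrid death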); details: complex I mutant cybrid cells, 72 h, stronger effect = higher value
# [9] = ovarian cancer cell viability with rucaparib, profiling panel, oncology-focused library, rucaparib conditional (AID 1508598); details: patient-derived ovarian cancer cells, CellTiter-Glo viability, 144 h, stronger effect = lower value
# [10] = stronger effect = lower value, cell number ratio, induced over uninduced
# [11] = measured here: relative caspase fold change +Dox/-Dox
# [12] = measured here: total cells with miR-34 induction, stronger effect = lower value
# [13] = measured here: total cells without miR-34 induction
smiles,measurement,setting,value
CC(C)n1cnc2c(NCc3ccccc3)nc(NCCO)nc21,survival,[1],106 (inactive)
same,fold change,[2]; [10],1.14 (inactive)
same,fold change,[2]; [11],1.24
same,cell count,[2]; [12],2020
same,cell count,[2]; [13],1780
same,fold fluorescence,[3],3.89 [at 153.2 µM] (inactive)
CCCCCCCCCCCCCCC[C@H](O)[C@H](N)CO,period change,[4],-0.08 h (inactive)
same,inhibition,[5],4% (inactive)
same,fluorescence ratio (interference),[6],0.9 (inactive)
same,fold change,[2]; [10],0.911 (inactive)
same,fold change,[2]; [11],1.55
same,cell count,[2]; [12],1060
same,cell count,[2]; [13],1170
same,fold fluorescence,[3],8.12 (inactive)
same,outcome,[7],inactive
same,z-score,[8],-0.39 (inactive)
CCCCCCCCCCC/C=C\C/C=C\CCCC(=O)O,survival,[1],98.8 (inactive)
same,fold change,[2]; [10],0.918 (inactive)
same,fold change,[2]; [11],0.921
same,cell count,[2]; [12],5350
same,cell count,[2]; [13],5820
same,fold fluorescence,[3],4.42 (inactive)
CCCCCCCCCCOCCC(=O)O,survival,[1],53.3 (inactive)
same,fold change,[2]; [10],0.905 (inactive)
same,fold change,[2]; [11],1.29
same,cell count,[2]; [12],5410
same,cell count,[2]; [13],5970
same,fold fluorescence,[3],6.36 (inactive)
N#CC(C#N)=C(N)/C(C#N)=C/c1ccc2[nH]ccc2c1,survival,[1],107 (inactive)
same,fold change,[2]; [10],1.01 (inactive)
same,fold change,[2]; [11],0.81
same,cell count,[2]; [12],5080
same,cell count,[2]; [13],5030
same,fold fluorescence,[3],3.69 [at 192.8 µM] (inactive)
CCCCC/C=C\C/C=C\C/C=C\CC1OC1CCCC(=O)O (stereo not drawn),survival,[1],114 (inactive)
same,fold change,[2]; [10],0.939 (inactive)
same,fold change,[2]; [11],1.34
same,cell count,[2]; [12],5900
same,cell count,[2]; [13],6280
same,fold fluorescence,[3],4.93 [at 1 µM] (inactive)
CC(=O)N[C@@H](CSC/C=C(\C)CCC=C(C)C)C(=O)O,survival,[1],97.5 (inactive)
same,fold change,[2]; [10],0.983 (inactive)
same,fold change,[2]; [11],1.12
same,cell count,[2]; [12],5900
same,cell count,[2]; [13],6000
same,fold fluorescence,[3],5.25 (inactive)
CC1=C(/C=C/C(C)=C\C=C\C(C)=C\C(=O)O)C(C)(C)CCC1,survival,[1],82.2 (inactive)
same,fold change,[2]; [10],0.906 (inactive)
same,fold change,[2]; [11],1.46
same,cell count,[2]; [12],5680
same,cell count,[2]; [13],6260
same,fold fluorescence,[3],4.39 (inactive)
COC(=O)C[C@H](NC(=O)[C@H](C)NC(=O)[C@@H](NC(=O)OCc1ccccc1)C(C)C)C(=O)CF (Cbz-Val-Ala-Asp(OMe)-CH2F),fold change,[2]; [10],0.848 (inactive)
same,fold change,[2]; [11],0.772
same,cell count,[2]; [12],5320
same,cell count,[2]; [13],6270
same,fold fluorescence,[3],3.45 [at 107 µM] (inactive)
same,viability,"[9]; at 0.000305 µM, OCI-C5x cells, with rucaparib 10 µM, 100% = cells with rucaparib alone",111% (inactive)
same,viability,"[9]; at 0.000305 µM, OCI-C5x cells, without rucaparib",113% (inactive)
same,viability,"[9]; at 0.000305 µM, OCI-P5x cells, with rucaparib 20 µM, 100% = cells with rucaparib alone",101% (inactive)
same,viability,"[9]; at 0.000305 µM, OCI-P5x cells, without rucaparib",108% (inactive)
same,viability,"[9]; at 0.00122 µM, OCI-C5x cells, with rucaparib 10 µM, 100% = cells with rucaparib alone",113% (inactive)
same,viability,"[9]; at 0.00122 µM, OCI-C5x cells, without rucaparib",122% (inactive)
same,viability,"[9]; at 0.00122 µM, OCI-P5x cells, with rucaparib 20 µM, 100% = cells with rucaparib alone",104% (inactive)
same,viability,"[9]; at 0.00122 µM, OCI-P5x cells, without rucaparib",107% (inactive)
same,viability,"[9]; at 0.00488 µM, OCI-C5x cells, with rucaparib 10 µM, 100% = cells with rucaparib alone",106% (inactive)
same,viability,"[9]; at 0.00488 µM, OCI-C5x cells, without rucaparib",114% (inactive)
same,viability,"[9]; at 0.00488 µM, OCI-P5x cells, with rucaparib 20 µM, 100% = cells with rucaparib alone",102% (inactive)
same,viability,"[9]; at 0.00488 µM, OCI-P5x cells, without rucaparib",112% (inactive)
same,viability,"[9]; at 0.0195 µM, OCI-C5x cells, with rucaparib 10 µM, 100% = cells with rucaparib alone",113% (inactive)
same,viability,"[9]; at 0.0195 µM, OCI-C5x cells, without rucaparib",119% (inactive)
same,viability,"[9]; at 0.0195 µM, OCI-P5x cells, with rucaparib 20 µM, 100% = cells with rucaparib alone",110% (inactive)
same,viability,"[9]; at 0.0195 µM, OCI-P5x cells, without rucaparib",102% (inactive)
same,viability,"[9]; at 0.0781 µM, OCI-C5x cells, with rucaparib 10 µM, 100% = cells with rucaparib alone",110% (inactive)
same,viability,"[9]; at 0.0781 µM, OCI-C5x cells, without rucaparib",120% (inactive)
same,viability,"[9]; at 0.0781 µM, OCI-P5x cells, with rucaparib 20 µM, 100% = cells with rucaparib alone",108% (inactive)
same,viability,"[9]; at 0.0781 µM, OCI-P5x cells, without rucaparib",111% (inactive)
same,viability,"[9]; at 0.313 µM, OCI-C5x cells, with rucaparib 10 µM, 100% = cells with rucaparib alone",104% (inactive)
same,viability,"[9]; at 0.313 µM, OCI-C5x cells, without rucaparib",118% (inactive)
same,viability,"[9]; at 0.313 µM, OCI-P5x cells, with rucaparib 20 µM, 100% = cells with rucaparib alone",96.2% (active)
same,viability,"[9]; at 0.313 µM, OCI-P5x cells, without rucaparib",107% (inactive)
same,viability,"[9]; at 1.25 µM, OCI-C5x cells, with rucaparib 10 µM, 100% = cells with rucaparib alone",117% (inactive)
same,viability,"[9]; at 1.25 µM, OCI-C5x cells, without rucaparib",115% (inactive)
same,viability,"[9]; at 1.25 µM, OCI-P5x cells, with rucaparib 20 µM, 100% = cells with rucaparib alone",103% (inactive)
same,viability,"[9]; at 1.25 µM, OCI-P5x cells, without rucaparib",106% (inactive)
same,viability,"[9]; at 5 µM, OCI-C5x cells, with rucaparib 10 µM, 100% = cells with rucaparib alone",115% (inactive)
same,viability,"[9]; at 5 µM, OCI-C5x cells, without rucaparib",119% (inactive)
same,viability,"[9]; at 5 µM, OCI-P5x cells, with rucaparib 20 µM, 100% = cells with rucaparib alone",106% (inactive)
same,viability,"[9]; at 5 µM, OCI-P5x cells, without rucaparib",108% (inactive)
CCCCC[C@H](O)/C=C/C=C\C/C=C\C/C=C\CCCC(=O)O,survival,[1],53.7 (inactive)
same,fold change,[2]; [10],1.03 (inactive)
same,fold change,[2]; [11],1.58
same,cell count,[2]; [12],5880
same,cell count,[2]; [13],5700
same,fold fluorescence,[3],4.64 [at 1 µM] (inactive)
CCCCC/C=C\C/C=C\CCCCCCCC(=O)NCC(=O)O,survival,[1],52.3 (inactive)
same,fold change,[2]; [10],0.95 (inactive)
same,fold change,[2]; [11],1.28
same,cell count,[2]; [12],6210
same,cell count,[2]; [13],6540
same,fold fluorescence,[3],3.7 (inactive)
CCCCC/C=C\C/C=C\C/C=C\C/C=C\CCCC(=O)O[C@@H](CO)COCCCCCCCCCCCCCCCC,survival,[1],92.7 (inactive)
same,fold change,[2]; [10],0.961 (inactive)
same,fold change,[2]; [11],1.06
same,cell count,[2]; [12],5620
same,cell count,[2]; [13],5840
same,fold fluorescence,[3],5.56 (inactive)
CCCCC[C@H](O)/C=C/C=C\C=C\C=C\[C@@H](O)[C@@H](O)CCCC(=O)O,survival,[1],89.1 (inactive)
same,fold change,[2]; [10],0.912 (inactive)
same,fold change,[2]; [11],1.26
same,cell count,[2]; [12],5670
same,cell count,[2]; [13],6220
same,fold fluorescence,[3],4.45 [at 1 µM] (inactive)
N#C/C(=C/c1ccc(O)c(O)c1)C(=O)OC/C=C/c1ccccc1,fold change,[2]; [10],1.11 (inactive)
same,fold change,[2]; [11],1.47
same,cell count,[2]; [12],4460
same,cell count,[2]; [13],4020
same,fold fluorescence,[3],10.2 [at 155.6 µM] (inactive)
